Rows were chosen to be rich in hits. Some 21% of all compounds tested hit in one or more screens of this group.
Gal4-VP16 FLuc: counter-screen for ROR gamma inhibitors: Gal4-VP16 reporter; Drosophila S2 Gal4-VP16 UAS-luciferase, luminescence, 20 h; AID 2546; Potency, µM (top dose mostly 53.6 µM), actives largely listed as inhibitors; actives 3.5% (n = 310,000);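 note: Gal4-VP16 expression switched on by copper sulfate through the metallothionein promoter; nearly all actives have a fitted effect of over 50% in size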
IL1B secr inh: blocks inflammasome-driven IL-1 beta release. actives 4.7% (n = 360,000). THP-1 LPS/ATP IL-1B secretion, AlphaLISA, 16 h; active compounds read low. activity change, % at 57.5 µM; in the data active = activity change below about -50%; inconclusive = mostly about -30% to -49%
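Secreted IL-1B measured by AlphaLISA bead assay after 16 h compound exposure of THP-1 cells; compounds (final up to 57.5 uM) added 1 h before LPS (250 ng/mL) and ATP (1.25 mM) stimulation; lower signal means less secretion.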
TDP1 cell noCPT: qHTS for Inhibitors of human tyrosyl-DNA phosphodiesterase 1 (TDP1): qHTS in cells in absence of CPT. DT40 Tdp1-/- hTDP1 cells, no CPT, ATP luminescence, 48 h. Potency, µM (titrated, usually from 46.2 µM), most hits filed as inhibitors. actives 15% (n = 420,000); note: nearly all actives have a fitted effect of over 55% in size
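Seeded 400 DT40-hTDP1 cells/well (vehicle DMSO, no 20 nM CPT); pinned compounds; ≥48 hr at 37 °C; CellTiter-Glo luminescence as viability measure.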
ELG1 repair inh: ELG1-dependent DNA repair inhibition; Potency, µM (highest dose often 46.1 µM), usual class: inhibitors; actives 2.3% (n = 330,000); HEK293T ELG1-luciferase reporter, luminescence, 16 h; DNA damage induced by 5-fluorouridine; note: nearly all actives have a fitted effect of over 55% in size
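Step one: seed 2,000 cells per well. Step two: pin-transfer compound or DMSO alongside 5-fluorouridine. Step three: incubate 16 hr, 37 °C, 5% CO2. Step four: add ONE-Glo, wait 30 min, read luminescence.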
RORg inh: inhibitors of mouse ROR gamma transcriptional activity | P51450 | Drosophila S2 Gal4-RORgamma UAS-luciferase reporter, 20 h | Potency, µM (doses to about 53.6 µM), most hits filed as inhibitors | actives 5.4% (n = 310,000); note: nearly all actives have a fitted effect of over 60% in size
Target sequence (P51450 whole entry, looked up, the tested form may be a part): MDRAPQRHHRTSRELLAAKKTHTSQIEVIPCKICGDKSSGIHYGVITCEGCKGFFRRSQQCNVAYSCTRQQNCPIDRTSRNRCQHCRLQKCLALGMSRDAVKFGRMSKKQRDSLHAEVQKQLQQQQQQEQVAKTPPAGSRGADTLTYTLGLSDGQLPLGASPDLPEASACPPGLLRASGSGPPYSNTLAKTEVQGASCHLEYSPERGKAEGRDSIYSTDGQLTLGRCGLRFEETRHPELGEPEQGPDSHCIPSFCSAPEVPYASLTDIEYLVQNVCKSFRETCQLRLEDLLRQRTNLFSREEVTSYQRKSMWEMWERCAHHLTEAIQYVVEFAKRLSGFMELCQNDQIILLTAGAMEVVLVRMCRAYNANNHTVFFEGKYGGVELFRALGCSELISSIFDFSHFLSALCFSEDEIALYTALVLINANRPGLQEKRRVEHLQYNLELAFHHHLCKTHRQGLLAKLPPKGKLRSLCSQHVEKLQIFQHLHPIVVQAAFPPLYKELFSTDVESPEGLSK
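Stable Schneider cell line, Gal4 DNA-binding domain fused to ROR gamma, UAS-luciferase. Cmpd 1 hr RT → CuSO4 700 uM final → 20 hr RT → luciferase reagent 10 min → luminescence.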
TDP1 cell CPT: DT40-hTDP1 cell growth loss with CPT; chicken DT40 Tdp1-/-;hTDP1 cells + 20 nM CPT, ATP luminescence, 48 h; Potency, µM (doses to about 46.2 µM), most hits filed as inhibitors; actives 12% (n = 420,000); AID 686979; note: nearly all actives have a fitted effect of over 55% in size
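Cell growth measured by CellTiter-Glo luminescence after a minimum 48 h, 37 C compound exposure with 20 nM CPT in Tdp1-knockout DT40 cells stably expressing hTDP1, seeded 400/well; qHTS titration format.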
Numbers stand for hits; 0 = inactive; ? = inconclusive; - = no result given; [ ] = another dose, or the depositor's remark. Unless noted, calls come from the whole dose curve; as a rule, active = well fitted curve in the direction sought with a large enough effect; inconclusive = small, poorly fitted or top-dose-only effect, or another doubt; inactive = no such curve, though single readings can be large; an effect the other way counts as inactive or inconclusive.

SMILES	Gal4-VP16 FLuc	IL1B secr inh	TDP1 cell noCPT	ELG1 repair inh	RORg inh	TDP1 cell CPT
c1ccc(-c2cn3c(n2)-c2ccccc2C3)cc1	?	0	15µM	?	10µM	?
CCOC(=O)n1c(=O)n(Cc2ccc(OC)cc2)c2ccccc21	0	0	16µM	?	0	?
CCOC(=O)c1c(C)oc2nc(C)nc(Nc3cc(C)cc(C)c3)c12	-	-	0	-	-	0
CCOC(=O)N/N=C\c1sccc1C	?	0	0	?	0	0
O=C1Nc2ccc(Br)cc2C1Cc1ccccc1F (stereo not drawn)	0	0	0	0	0	0
CC1(C)Cc2c(sc(NC(=O)COc3cccc4ccccc34)c2C#N)C(C)(C)N1	5µM	-100	13µM	?	8.9µM	10µM
O=C(CN1CCN(C(=O)CCC(=O)N2CCC(c3ccccc3)=N2)CC1)Nc1cccc(F)c1	-	?	16µM	-	-	16µM
CN(C)C1=NC[C@H](Cc2ccccc2)N1CC1CCC(C(C)(C)C)CC1 (stereo partly drawn)	0	0	13µM	0	0	21µM
CCS(=O)(=O)N1CCC(NC(=O)C(Cc2cc(OC)ccc2OC)NC(C)=O)CC1 (stereo not drawn)	0	0	0	0	0	0
CC1CCc2nn(CC(=O)Nc3ccccc3Cl)cc2C1 (stereo not drawn)	-	-	0	-	-	0
O=C1NC2CCCCC2C(=O)N1OS(=O)(=O)c1ccccc1 (stereo not drawn)	-	-78.3	11.6µM	-	-	2.59µM
Cc1ccc(-c2cc(C(=O)NCc3ccccn3)c3ccccc3n2)cc1	0	0	16.4µM	?	0	?
COc1ccc(N2CCOCC2)c(NC(=O)c2ccc(Br)o2)c1	0	0	?	16.4µM	0	?
COc1ccc(NC(=O)C2CCCC2)cc1S(=O)(=O)N1CCOCC1	-	0	0	0	-	0
Cc1nc(NC(=O)c2ccccc2)sc1-c1csc(Nc2ccc(Cl)cc2)n1	0	-	-	?	0	-
Cn1c(=O)c(C(=O)NNC(=O)c2ccccc2Br)c(O)c2ccccc21	?	0	?	0	20µM	?
CCc1nnc(N/N=C/c2cc(Br)c(O)cc2O)n1N	11.2µM	0	?	0	10µM	4.11µM
COC(=O)/C=C/c1cc(O)ccc1O	-	-	1.2µM	-	-	0.73µM
CCn1nc(-c2ccccc2)c(-c2ccccc2)c(C(=O)Nc2ccccc2C#N)c1=O	-	-	11.6µM	-	-	18.4µM
CCOC(=O)c1cc(OC)c2cccc(CN3CCCC(C)(C(=O)NCCOC)C3)c2c1 (stereo not drawn)	-	0	6.5µM	-	-	9.2µM
CCCC(=O)N1CCN(c2nc3ccccc3s2)CC1	?	0	0	?	?	?
COc1cc(/C=C2\N=C(C)OC2=O)cc(OC)c1OC	-	0	?	0	-	?
Cc1ccccc1-c1noc(-c2ccc(NC3CCCC3)c([N+](=O)[O-])c2)n1	-	-	0	-	-	0
COc1ccc(-c2nc(SCC(=O)NCCCc3ccccc3)n[nH]2)cc1	-	-	21µM	-	-	16µM
COc1ccc(CNc2ncc(-c3ccccc3)n2C)c(OC)c1OC	0	0	15µM	0	0[1.91 µM]	?
SMILES	Gal4-VP16 FLuc	IL1B secr inh	TDP1 cell noCPT	ELG1 repair inh	RORg inh	TDP1 cell CPT
COc1cc(OC)cc(-c2c(C#Cc3ccsc3)c3cc(-c4ccc(N(C)C)nc4)ccc3n2C)c1	-	0	21µM	0	-	?
CN(CC(=O)Nc1cc(Cl)ccc1C#N)C1CCS(=O)(=O)C1 (stereo not drawn)	-	0	0	0	-	0
Cc1nc2cc(NC(=O)NCc3ccc4c(c3)OCO4)ccc2o1	0	0	0	0	0	0
Cc1cc(C)c(S(=O)(=O)NCCc2ccncc2)c(C)c1	0	0	0	0	0	0
Cc1cc(Cl)ccc1OC(C)C(=O)N1CCCN(C(=O)C(C)Oc2ccc(Cl)cc2C)CC1 (stereo not drawn)	0	-65	21µM	?	0	21µM
NC(=O)c1cc2n(n1)C(C(F)(F)F)CC(c1ccco1)N2 (stereo not drawn)	0	0	0	0	0	0
CCOc1ccc(NC(=O)c2cnc(N3CCCC3)nc2C)cc1	-	-	?	-	-	0
CCOC(=O)c1ccc(NC(=S)N(CCCN2CCCC2)Cc2cccs2)cc1	0	0	?	0	0	?
O=S(=O)(CCN(CCS(=O)(=O)C(F)(F)F)CC1CCCO1)C(F)(F)F (stereo not drawn)	0	0	2.31µM	?	0	2.31µM
CCOC(=O)C1=C(C)NC(SCC(=O)O)=C(C#N)C1c1ccco1 (stereo not drawn)	0	0	0	0	0	0
Cc1cc(C(=O)N/N=C/c2ccccc2Br)no1	0	0	0	?	0	0
Clc1ccc(SCc2csc(N3CCOCC3)n2)cc1	0	0	0	?	0	0
Cc1ccc(N2CCN(c3cc(C)nc4c(-c5ccc(Cl)cc5)c(C)nn34)CC2C)cc1 (stereo not drawn)	-	-	0	-	-	0
COc1cccc(N2CCN(C(=O)C3CCN(S(=O)(=O)c4c(C)noc4C)CC3)CC2)c1	-	-	?	-	-	0
CCc1cccc(NC(=O)CCNS(=O)(=O)c2ccc3c(c2)CCN3C(C)=O)c1	-	-	0	-	-	?
COc1cccc(NC(=O)COC(=O)c2c3c(nc4ccccc24)CCC(C)C3)c1 (stereo not drawn)	0	0	9.2µM	?	0	8.2µM
CC(=O)Nc1cccc(Oc2nc(-c3ccccn3)nc3ccccc23)c1	?	-	?	0	5.6µM	?
O=C(Cn1ncc2ccccc2c1=O)Nc1cccc(C(F)(F)F)c1	-	0	0	-	-	0
CC(=O)Nc1ccccc1-c1nc(CNC(=O)c2ccc(C)cc2)c(C)o1	-	-	?	-	-	0[9.04 µM]
COc1ccc(S(=O)(=O)c2cnc3ccc(Cl)cc3c2N2CCCCC2C)cc1 (stereo not drawn)	-	-	23µM	-	-	16µM
N#CCCN(Cc1cccs1)C(=O)c1ccc(Cl)cc1	0	0	0	0	0	0
CCOC(=O)C1(CCOc2ccccc2)CCN(Cc2nccn2CC)CC1	?	0	?	?	5.01µM	?
Cc1ccc(NC(=O)CSc2nc3ccccc3c3nc(CCc4c(C)n[nH]c4C)nn23)cc1F	?	0	6.5µM	?	?	7.3µM
Cc1ccc(-n2ncc3c(=O)n(CC(=O)N4CCCc5ccccc54)cnc32)cc1C	0	0	16µM	23µM	0	?

Assay outcomes as filed in PubChem BioAssay.
